# Screening results as filed in PubChem.
# An excerpt weighted towards active compounds, which were near 2.8% of everything screened.
# PAFAH1B3 inh = PAFAH1B3 enzyme inhibitors, primary screen, biochemical, fluorescence polarization, human | AID 492972, 2010 | Platelet-activating factor acetylhydrolase IB subunit alpha1 (Homo sapiens), Q15102 | actives 0.28% (n = 340,000) | inhibition, % at 3.39 µM | recombinant PAFAH1B3, FP-rhodamine probe;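 active = inhibition above the screen-wide average of all tested compounds plus 3 SD, cut at about 25% in these data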;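 note: 0% = enzyme with DMSO only and 100% = wells lacking PAFAH1B3 protein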
# Target sequence (Q15102 whole entry, looked up): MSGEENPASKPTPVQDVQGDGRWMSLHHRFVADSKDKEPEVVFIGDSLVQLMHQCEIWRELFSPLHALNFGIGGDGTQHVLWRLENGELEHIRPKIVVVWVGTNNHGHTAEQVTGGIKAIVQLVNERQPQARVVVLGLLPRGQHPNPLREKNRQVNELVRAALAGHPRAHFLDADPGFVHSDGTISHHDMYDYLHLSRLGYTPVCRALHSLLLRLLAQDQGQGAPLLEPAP
# PME-1 inh = PME-1 inhibitors via competitive probe labeling, primary screen, biochemical, fluorescence polarization, FP-Rh probe, HTS | Protein phosphatase methylesterase 1 (Homo sapiens), Q9Y570 | recombinant PME-1 | inhibition, % at 5.9 µM | actives 0.53% (n = 320,000) | AID 2130, 2009;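 active = inhibition above the campaign mean of all compounds plus 3 SD, cut at about 26% in these data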;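 note: competitive labeling of PME-1 active site by serine hydrolase directed probe; 0% = PME-1 with DMSO and 100% = wells lacking PME-1 enzyme; inhibitors block probe labeling so polarization falls and inhibition rises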
# Target sequence (Q9Y570 whole entry, looked up): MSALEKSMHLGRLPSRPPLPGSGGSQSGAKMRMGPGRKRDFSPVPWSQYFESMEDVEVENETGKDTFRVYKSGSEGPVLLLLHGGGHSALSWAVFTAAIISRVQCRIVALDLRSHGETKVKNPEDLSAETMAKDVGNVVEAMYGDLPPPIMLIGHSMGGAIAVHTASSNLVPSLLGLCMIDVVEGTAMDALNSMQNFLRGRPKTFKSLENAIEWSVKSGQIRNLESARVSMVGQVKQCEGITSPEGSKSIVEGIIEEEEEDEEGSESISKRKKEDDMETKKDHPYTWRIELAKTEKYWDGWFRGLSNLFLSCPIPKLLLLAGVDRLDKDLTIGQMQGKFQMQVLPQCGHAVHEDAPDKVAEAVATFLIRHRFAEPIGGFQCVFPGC
# PAFAH1B2 FP inh = PAFAH1B2 enzyme inhibitors, primary screen, biochemical, fluorescence polarization, human; Platelet-activating factor acetylhydrolase IB subunit alpha2 (Homo sapiens), P68402; recombinant PAFAH1B2, FP-rhodamine activity probe; inhibition, % at 3.39 µM; actives 1.2% (n = 340,000); AID 492953, 2010;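 active = inhibition above the mean of all tested compounds plus 3 SD, cut at about 24% in these data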;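 note: 0% = enzyme with DMSO and 100% = wells lacking PAFAH1B2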
# PAFAH2 inh = PAFAH2 enzyme inhibitors, primary screen, biochemical, fluorescence polarization, human. inhibition, % at 3.39 µM. Platelet-activating factor acetylhydrolase 2, cytoplasmic (Homo sapiens), Q99487. recombinant PAFAH2, FP-rhodamine activity probe. actives 0.99% (n = 340,000);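 active = inhibition above the mean over all tested compounds plus 3 SD, cut at about 30% in these data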;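 note: inhibitors block probe labeling of enzyme so polarization drops; 0% = enzyme with DMSO and 100% = wells lacking PAFAH2 protein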
# pPAFAH inh = pPAFAH enzyme inhibitors, primary screen, biochemical, fluorescence polarization, human; Platelet-activating factor acetylhydrolase (Homo sapiens), Q13093; recombinant pPAFAH, FP-rhodamine probe fluorescence polarization; inhibition, % at 3.39 µM; actives 1.5% (n = 330,000); AID 463082, 2010;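 active = inhibition above the mean inhibition across the screen plus 3 SD, cut at about 25% in these data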;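 note: inhibitors block binding of the rhodamine activity-based probe so polarization drops; 0% = enzyme with DMSO and 100% = wells lacking pPAFAH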
# Fam108B inh = mouse Fam108B serine hydrolase inhibitors, primary screen, counter-screen for RBBP9 inhibitor project, biochemical, fluorescence polarization. recombinant Fam108B, FP-Rh probe fluorescence polarization. inhibition, % at 9.51 µM. actives 0.33% (n = 300,000). AID 1947, 2009;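 active = inhibition above the screen mean inhibition plus 3 SD, computed separately per campaign, cut at about 18% in these data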;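 note: inhibitors lower polarization as less probe binds the enzyme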
# The depositor's hits bear a star; . = no result given.
SMILES,PAFAH1B3 inh,PME-1 inh,PAFAH1B2 FP inh,PAFAH2 inh,pPAFAH inh,Fam108B inh
CC(C)(C)OC(=O)C[C@@H]1C/C=C\C[C@H](CC(=O)N[C@H](CO)Cc2ccccc2)C(=O)N[C@H](C(C)(C)C)COC1=O,9.0,.,7.4,2.9,3.3,.
CCOC(=O)CC[C@H](NC(=O)Cn1cnc2c(SC)nc(N)nc21)C(=O)OCC,6.5,.,4.0,8.9,0.4,.
CCC(OC(=O)c1nsc(Cl)c1Cl)C(=O)NCc1ccco1 (centres undefined),3.9,-8.2,0.4,-6.6,26.8*,-2.0
O=[N+]([O-])c1cccc(-c2csc(Nc3ccccc3)n2)c1,0.5,22.7,-1.8,-0.7,10.6,6.6
CCOC(=O)C1=C(C)N=c2s/c(=C\c3ccc(C(=O)O)cc3)c(=O)n2C1c1ccc(OC)cc1OC (centres undefined),6.2,1.9,3.0,4.3,1.1,-0.6
CC1(C)CC(=O)C2=C(C1)N1C(=C(C#N)C2c2ccc(Cl)cc2)N=C(N)c2ccccc21 (centres undefined),9.0,31.3*,5.2,4.9,-6.2,1.2
COc1ccc(CNc2ncnc3c2[nH]c2ccccc23)cc1,.,22.9,.,.,12.5,2.9
C/C(=N\NC(=O)C(=O)N/N=C(\C)c1cccc(O)c1)c1cccc(O)c1,9.0,-3.1,1.7,3.5,1.8,3.0
CCC1S/C(=N\S(=O)(=O)c2cccs2)N(C2CCCCC2)C1=O (centres undefined),3.9,-4.7,25.2*,-1.7,1.2,3.9
CCOC(=O)c1cc(-c2ccccc2)sc1NC(=O)CSc1nnc(N)s1,-2.2,-34.3,1.0,-0.5,25.5*,6.1
COc1ccc(NC(=O)O/N=C/c2ccc(Br)cc2)cc1,7.5,-8.3,46.2*,9.5,10.5,0.1
COc1cccc(-c2nc(NC(C)C)c3ccccc3n2)c1O,-2.2,26.1*,4.9,6.3,14.8,11.0
COc1cc(CNC(=O)CCCCCCC(C)C)ccc1O,5.9,0.6,3.3,2.8,25.8*,-1.3
COc1cc(NC(=O)C2CCCN(S(=O)(=O)c3ccc4c(c3)CCCN4C(C)=O)C2)cc(OC)c1 (centres undefined),4.6,-10.0,-1.0,0.6,30.3*,-3.9
CCn1c(COc2ccccc2C)nnc1SCC(=O)NCc1ccccc1,3.5,1.9,1.7,-0.1,3.2,2.0
Cc1nc2cc3ccccc3cc2c(=O)[nH]1,7.0,-2.5,-0.1,0.1,26.5*,1.3
COC(=O)c1cc(NCc2c(F)cccc2Cl)ccc1N1CCOCC1,5.7,-0.4,-2.3,3.2,29.8*,4.2
Cc1ccc(S(=O)(=O)NNC(=O)C(=O)NNS(=O)(=O)c2ccc(C)cc2)cc1,-3.8,-2.8,28.2*,2.3,1.1,-6.2
Cc1cc(C)c(C(=O)OCC(=O)NCc2cccs2)c(C)c1,9.6,2.2,9.5,-2.8,1.0,1.0
O=C(CCSc1ccc(F)cc1)NNC(=O)c1ccc([N+](=O)[O-])cc1,2.4,1.8,28.5*,0.1,6.0,.
COc1ccc(NC(=O)c2c3c(nc4ccccc24)CCC3)cc1S(=O)(=O)N1CCOCC1,5.8,6.3,1.5,-0.1,26.1*,-0.9
CCCCNC(=O)c1cn(-c2ccc(OCC)cc2)c(=O)c2cc(OC)c(OC)cc12,-4.7,0.2,-0.9,21.5,0.5,3.5
CCCc1cc(=O)oc2cc(C)cc(OCC(=O)NC(Cc3ccc(Cl)cc3)C(=O)O)c12 (centres undefined),3.0,5.2,27.1*,-7.5,5.8,0.6
COc1cc(-c2nc(-c3ccccc3)c(-c3cccs3)[nH]2)cc(OC)c1O,15.2,22.9,17.2,20.2,32.4*,15.1
COc1cc([C@@H]2CC=C(C(=O)O)[C@H](c3ccccc3)N2S(=O)(=O)c2ccc(C)cc2)cc(OC)c1OC,4.2,0.6,2.8,4.1,0.1,2.5
SMILES,PAFAH1B3 inh,PME-1 inh,PAFAH1B2 FP inh,PAFAH2 inh,pPAFAH inh,Fam108B inh
NC(=O)CC[C@H](NC(=O)c1ccc(F)cc1)C(=O)N1CCN(Cc2ccc3c(c2)OCO3)CC1,1.6,.,-2.8,2.6,3.2,.
Cc1ccccc1NS(=O)(=O)c1ccc(C(=O)NCC(c2ccco2)N(C)C)cc1 (centres undefined),-4.7,4.5,2.5,2.3,30.1*,0.0
c1coc(CSSCc2ccco2)c1,29.6*,-3.6,17.1,49.8*,5.7,.
N#Cc1c(Nc2ccccc2)c(C=NCCN2CCOCC2)c[nH]c1=O,3.3,-0.6,3.1,-0.4,29.0*,0.8
CC[C@]12c3[nH]c4ccccc4c3CCN1C(=O)C(CC(=O)NCCCOC)C[C@@H]2C(=O)N1CCN(C(=O)c2ccco2)CC1 (some centres undefined),5.9,.,5.4,-2.6,1.0,.
CCOc1cc(/C=C2\SC(=O)N(CC(=O)Nc3ccccc3F)C2=O)cc([N+](=O)[O-])c1O,14.5,5.4,8.4,34.1*,32.1*,16.4
CN(C(=O)CSc1nc2ccccc2n1C)C1CCS(=O)(=O)C1 (centres undefined),13.0,-1.3,-1.6,0.2,0.7,.
Cc1cc(C)n(-c2ccc(C(=O)OC(C)C(=O)Nc3ccc(C(N)=O)cc3)cc2)n1 (centres undefined),3.1,.,2.0,4.8,.,.
Cc1ccc(CS(=O)(=O)CCC(=O)NCc2ccccc2Cl)cc1,5.6,-13.2,7.9,-5.5,29.4*,1.2
CCCc1nc2ccccc2c(C(=O)N(CC)CC(=O)NCc2cccs2)c1CC,-1.7,.,4.9,5.5,.,.
COC(=O)[C@]1(C)CCC[C@@]2(C)C3CC[C@@]4(C)C[C@]3(CCC21)CC4=NO (some centres undefined),9.7,2.7,5.5,3.1,0.3,.
O=C(CSc1nc2ccccc2n1-c1ccccc1)Nc1ncc(Cl)cc1Cl,3.9,0.1,3.4,-8.6,26.6*,4.7
O=C(CSc1ccccc1)NCCc1ccc(F)cc1,-1.1,1.1,27.5*,-4.4,-0.6,-1.9
Cc1nc(N)[nH]c(=O)c1CCCNc1ccc(CCC2(CCl)OCCO2)cc1,8.1,.,-0.1,-10.4,.,.
CCC(C)N1CCC(Oc2ccc(C(=O)NCc3ccccn3)cc2)CC1 (centres undefined),7.7,-5.2,1.1,7.0,-1.9,-1.6
Cc1ccc(NC(=O)CCNS(=O)(=O)c2ccc(Br)cc2)cc1S(=O)(=O)N1CCOCC1,1.4,3.3,0.1,-1.5,9.7,0.3
Cc1ccc(-c2csc3ncnc(NCCN4CCOCC4)c23)cc1,5.8,-2.5,1.9,6.6,4.7,-2.0
COc1cc(/C=N/N(C)S(=O)(=O)c2ccc(C)cc2)cc([N+](=O)[O-])c1O,3.3,2.5,36.0*,5.0,10.6,3.1
COC(=O)[C@@]1(C)[C@H]2C(=O)N(C)C(=O)[C@H]2[C@H]2CN=C(SCc3ccc(C#N)cc3)N21,6.4,.,11.6,-3.9,8.9,.
